Bioassay records deposited in PubChem BioAssay by several laboratories.
IDE cell inh – inhibits human insulin-degrading enzyme in HEK cells; FAbetaB cleavage, fluorescence polarization; inhibition, % at 5.59 µM; 320,000 compounds, 0.41% hits; AID 434962;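 active = percent inhibition above the average of all tested compounds plus 3 SD, set per screening campaign, cut at about 16% in these data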;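 also: IDE supplied by intact live HEK cells; FP after avidin binding of uncleaved biotin substrate so inhibition keeps polarization high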
Target sequence (P14735 whole entry, looked up): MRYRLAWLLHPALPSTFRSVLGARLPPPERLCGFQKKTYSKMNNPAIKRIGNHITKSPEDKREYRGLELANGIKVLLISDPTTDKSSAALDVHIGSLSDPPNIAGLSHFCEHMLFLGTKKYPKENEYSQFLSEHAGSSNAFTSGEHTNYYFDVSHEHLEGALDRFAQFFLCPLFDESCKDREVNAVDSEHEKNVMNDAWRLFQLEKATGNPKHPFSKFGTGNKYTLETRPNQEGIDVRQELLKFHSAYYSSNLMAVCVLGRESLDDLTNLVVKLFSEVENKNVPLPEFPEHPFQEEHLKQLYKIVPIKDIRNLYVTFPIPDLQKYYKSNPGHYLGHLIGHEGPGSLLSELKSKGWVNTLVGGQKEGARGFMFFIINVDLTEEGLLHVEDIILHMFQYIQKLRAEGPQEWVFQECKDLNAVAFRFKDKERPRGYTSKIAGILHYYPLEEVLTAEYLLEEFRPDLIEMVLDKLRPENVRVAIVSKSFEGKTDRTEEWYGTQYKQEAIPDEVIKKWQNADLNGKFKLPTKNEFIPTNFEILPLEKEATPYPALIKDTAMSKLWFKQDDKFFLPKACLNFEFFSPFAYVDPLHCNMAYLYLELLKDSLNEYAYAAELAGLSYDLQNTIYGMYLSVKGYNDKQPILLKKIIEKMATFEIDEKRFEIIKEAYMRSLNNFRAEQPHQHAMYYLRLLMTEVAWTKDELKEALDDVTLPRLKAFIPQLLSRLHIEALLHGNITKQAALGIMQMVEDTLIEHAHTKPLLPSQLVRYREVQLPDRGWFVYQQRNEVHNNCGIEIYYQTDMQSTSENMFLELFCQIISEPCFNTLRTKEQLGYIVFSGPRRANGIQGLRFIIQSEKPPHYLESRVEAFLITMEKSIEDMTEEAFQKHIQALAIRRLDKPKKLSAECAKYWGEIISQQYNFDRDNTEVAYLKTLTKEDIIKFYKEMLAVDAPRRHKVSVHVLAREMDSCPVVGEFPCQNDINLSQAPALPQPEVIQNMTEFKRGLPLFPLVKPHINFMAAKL
IDE cell activ – activators of human insulin-degrading enzyme in cells. activation, % at 5.96 µM. 340,000 compounds, 0.073% hits. HEK cells, FAbeta-B cleavage, fluorescence polarization; 0% vehicle, 100% cell-free pure enzyme wells. P14735. AID 493087;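 active = activation above the mean of all tested compounds plus 3 SD, set per screening campaign, cut at about 17% in these data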
Keap1 Nrf2 FP – inhibitors of human Keap1-Nrf2 protein-protein interaction; Keap1 Kelch-Nrf2 peptide fluorescence polarization, 1536-well; 340,000 compounds, 0.15% hits; inhibition, % at 9.4 µM; Q14145; in the data active = inhibition above about 12%;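 also: human Keap1 Kelch domain with fluorescein labeled Nrf2 9mer peptide probe; higher means more block of Keap1 binding to Nrf2 peptide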
cardiac RTF act – cardiac RTF calcium sensitization; AID 493008; 340,000 compounds, 0.24% hits; IANBD-labeled TnC RTF fluorescence at EC20 calcium; 0% EC20 calcium, 100% full calcium; activation, % at 7.2 µM;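 active = activation above the mean over all tested compounds plus 3 SD, cut at about 30% in these data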;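 also: rise in fluorescence read as greater calcium sensitivity of cardiac thin filaments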
LANA DNA inh – blocks KSHV LANA C-terminal domain binding to DNA. MBP-C-LANA/FAM-LBS DNA binding, fluorescence polarization. inhibition, % at 9 µM. 340,000 compounds, 0.078% hits. AID 504423;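 active = highest replicate inhibition at or above 60% at 9 µM, even if other replicates fall short; inactive = all replicates below 60% inhibition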
RTF Ca sens inh – cardiac RTF calcium desensitization | IANBD-labeled cardiac RTF, Ca2+ fluorescence | inhibition, % at 7.15 µM | 340,000 compounds, 0.12% hits | AID 493244;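 active = inhibition above the mean inhibition of all tested compounds plus 3 SD, cut at about 17% in these data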;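 also: assay run at fixed EC70 calcium of 1.6 mM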
IDE inh confirm – confirmation of human insulin-degrading enzyme inhibitors in cells. shares compounds with IDE cell inh. 1,200 compounds, 51% hits. inhibition, % at 5.59 µM. HEK cells, FAbetaB cleavage, fluorescence polarization;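 active = mean inhibition across triplicate wells above the cutoff set by the earlier primary insulin-degrading enzyme screen, cut at about 16% in these data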
HEK cytotox – counter-screen for IDE inhibitors: cytotoxicity in HEK cells; AID 449730; HEK293 cytotoxicity, ATP luminescence; 1,200 compounds, 28% hits; shares compounds with IDE cell inh; inhibition, % at 5.59 µM; in the data active = inhibition above about 22%
Each line names hits and unclear results; the compound was inactive in the other large screens (follow-up assays come after a bar, where shown). A selection: hits, their analogues and other compounds. The true share with any hit is near 0.81%.

Cc1cc(C)cc(NC(=O)CSc2nnc(CN3CCOCC3)n2C)c1	none
O=C(NNc1c(Cl)cccc1Cl)C1CCC1	none
N#CCN1CCC(c2cc(-c3ccco3)n[nH]2)CC1	none (no result: IDE cell activ, Keap1 Nrf2 FP, cardiac RTF act, LANA DNA inh, RTF Ca sens inh)
Cc1cc(C)c([N+](=O)[O-])cc1NCC(=O)N1CCN(c2ccccc2)CC1	IDE cell inh 22 | IDE inh confirm inactive | HEK cytotox inactive
CCN(CC)Cc1c(O)ccc2c(=O)c(-c3ccc(Cl)cc3)coc12	none
COc1ccc(NC(=O)c2nc[nH]c2C(=O)NCCCCCNC(=O)OC(C)(C)C)cc1	none (no result: IDE cell activ, Keap1 Nrf2 FP, cardiac RTF act, LANA DNA inh, RTF Ca sens inh)
Brc1ccc2[nH]c3c(NCc4ccccn4)ncnc3c2c1	IDE cell inh 64 (no result: IDE cell activ, Keap1 Nrf2 FP, cardiac RTF act, LANA DNA inh, RTF Ca sens inh) | IDE inh confirm 38 | HEK cytotox 22
Cc1cccc(NC(=O)CSc2nnc(CSc3nc(C)cc(C)n3)n2Cc2ccco2)c1	none
CC1=CC(C)(C)Nc2ccc(OC(=O)CCN3C(=O)c4ccccc4C3=O)cc21	IDE cell inh 17 | IDE inh confirm 38 | HEK cytotox 127
O=C(N/N=C/c1ccc(Cl)cc1Cl)c1cccc(N2CCCC2=O)c1	IDE cell inh 34 | IDE inh confirm inactive | HEK cytotox inactive
C/C(=N\Nc1ncnc2sc(C)c(C)c12)c1ccccn1	IDE cell inh 48 | IDE inh confirm 36 | HEK cytotox 118
COc1ccc2nc(Nc3sc4c(c3C(N)=O)CCCC4)sc2c1	IDE cell inh 20 | IDE inh confirm inactive | HEK cytotox inactive
COc1cccc(C(=O)Nc2cccc(-c3nnc(-c4ccccc4)o3)c2)c1	IDE cell inh 17 | IDE inh confirm inactive | HEK cytotox inactive
CCCCN(C)S(=O)(=O)c1cc2c(cc1Br)CCN2C(=O)C1CC1	none (no result: IDE cell inh)
Cn1c(CN2CCOCC2)nnc1SCC(=O)Nc1ccc2c(c1)OCCO2	none
Cc1ccc(S(=O)(=O)CC(=O)N2CCN(c3cccc(C(F)(F)F)c3)CC2)cc1	none
CC(=O)N/N=C/c1cc(C(C)(C)C)cc(/C=N/NC(C)=O)c1O	IDE cell inh 48 (no result: IDE cell activ, cardiac RTF act, RTF Ca sens inh) | IDE inh confirm 29 | HEK cytotox inactive
O=C(CN1C(=O)S/C(=C\C=C\c2ccccc2)C1=O)Nc1ccccc1C(=O)O	none
COc1cc(/C=C/C(=O)C2C(=O)C=C(C)OC2=O)cc(OC)c1O (stereo not drawn)	IDE cell inh 24 | IDE inh confirm 35 | HEK cytotox inactive
Cc1ccccc1NS(=O)(=O)c1nnc(NC(=O)c2ccccc2C)s1	none
COc1cccc(/C=C/C(=O)OCC(=O)c2c(N)n(C)c(=O)n(C)c2=O)c1	none
COCCCNC(=S)Nc1ccc2c(c1)OCCO2	none
O=S(=O)(c1cccc(NC(=S)N2CCN(c3ccccc3)CC2)c1)C(F)F	IDE cell inh 19 | IDE inh confirm inactive | HEK cytotox inactive
CC[n+]1ccc(/C=C/c2ccc(N(C)C)cc2)c2ccccc21	none (no result: IDE cell inh)
COC(=O)c1cc(Sc2c(Cl)cccc2Cl)ccn1	none
COc1ccc(/C=N/N2CCN(c3ccccc3)CC2)cc1Br	none
Cc1ccc2[nH]c(CNC(=O)C3CCCCC3)cc2c1	none (no result: IDE cell inh)
Cn1c(CSc2nc3ccccc3s2)nnc1SCC(=O)NCc1cccnc1	none
CN(C)S(=O)(=O)c1cccc(NC(=O)CCc2nc3sc4c(c3c(=O)[nH]2)CCCC4)c1	IDE cell inh 22 | IDE inh confirm inactive | HEK cytotox 25
COc1cc(/C=C/C(O)=C/C(=O)/C=C/c2ccc(O)cc2)ccc1O	IDE cell inh 44 | IDE inh confirm 109 | HEK cytotox inactive
CCOc1ccc(C2C=C(c3ccccc3)Nc3nnnn32)cc1 (stereo not drawn)	none
COC(=O)C1=C(C)N=c2s/c(=C/c3ccoc3)c(=O)n2C1c1ccccc1 (stereo not drawn)	IDE cell inh 28 | IDE inh confirm 29 | HEK cytotox inactive
CC(C)c1ccc(NC(=O)CSc2nnc(-c3ccccn3)n2C)cc1	IDE cell inh 19 | IDE inh confirm inactive | HEK cytotox inactive
O=C(N/N=C/c1cc(Br)cc(Br)c1O)c1cccc(N2CCCC2=O)c1	none
COc1cc(/C=C/C(=O)O)cc(Br)c1O	none
Cc1ccc(NC(=O)Cn2sc3nc(C)cc(C)c3c2=O)c(Cl)c1	IDE cell inh 54 | IDE inh confirm inactive | HEK cytotox 27
COc1ccc(CCNC(=O)c2ccc(Cl)c(S(=O)(=O)N(C)c3ccccc3)c2)cc1	IDE cell inh 18 | IDE inh confirm inactive | HEK cytotox 34
COC(=O)/C(=C\c1ccc([N+](=O)[O-])o1)NC(=O)c1ccccc1	none
O=C(NC(=O)c1cccc(F)c1)OC[C@@H]1CCCN2CCCC[C@H]12	none
S=C(NCc1ccco1)N1CCN(c2nc(-c3ccc(Cl)cc3)cs2)CC1	IDE cell inh 22 | IDE inh confirm inactive | HEK cytotox inactive
CN(C)c1ccc(/C=C2\C(=N)N3N=C(CC(=O)N4CCCCC4)SC3=NC2=O)cc1	IDE cell inh 21 | IDE inh confirm 49 | HEK cytotox inactive
Cc1nn(Cc2cccc(F)c2)c(C)c1NC(=O)c1ccc(COc2ccccc2Cl)cc1	IDE cell inh 25 | IDE inh confirm inactive | HEK cytotox 55
CC1(S(=O)(=O)O)CC(=O)c2ccccc2C1=O (stereo not drawn)	IDE cell inh 43 | IDE inh confirm 116 | HEK cytotox 29
CC(=O)c1ccc(N2CCN(C(=S)Nc3ccccc3)CC2)cc1	none
CCC(=O)NC(c1cccs1)c1cc(Cl)c2ccccc2c1O (stereo not drawn)	IDE cell inh 17 | IDE inh confirm inactive | HEK cytotox inactive
Cc1nn(Cc2c(F)c(F)c(F)c(F)c2F)c(C)c1NC(=O)c1ccc(COc2ccc(Cl)cc2Cl)o1	IDE cell inh 19 | IDE inh confirm inactive | HEK cytotox 34
CN(C)c1ccc(/C=C2\C(=N)N3N=C(CC(=O)N4CCCC4)SC3=NC2=O)cc1Br	none
CCCN1CCC2(CC1)C(C#N)=C(N)Oc1c2sc2nc(C)cc(C)c12	IDE cell inh 23 | IDE inh confirm inactive | HEK cytotox inactive
CCCCn1c(NC(=S)Nc2ccccc2)nc2ccccc21	IDE cell inh 31 | IDE inh confirm inactive | HEK cytotox inactive
CN(C)c1ccc(/C=C/C(=O)c2c(O)c3ccccc3oc2=O)cc1	IDE cell inh 25 | IDE inh confirm 36 | HEK cytotox inactive
Cc1c2n(c3ccccc13)CCN(C)C2	none
